PubChem BioAssay
Activity calls are given as the source filed them.

Legend:
[1] = small molecules captured by biotinylated probe aFSTL3 – biochemical, small-molecule microarray, fluorescence 635/667, stem cell growth factor project, primary screen (AID 1064); details: higher = more signal;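 note: measures binding of the biotinylated anti-FSTL3 antibody to printed compounds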
[2] = binders from COS7 lysate, DM2A8 probe, primary screen, torsin A project, cell lysate, small-molecule microarray, fluorescence 635/667 (AID 1065); details: higher = more signal, COS7 lysate expressing mutant human TOR1A
[3] = small molecules captured by biotinylated probe aFGF2 – biochemical, small-molecule microarray, fluorescence 635/667, stem cell growth factor project, primary screen (AID 1067); details: higher = more signal;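 note: measures binding of biotinylated aFGF2 protein to printed compounds on slides; z-score merges feature fluorescence and signal-to-noise across triplicate slides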
[4] = small molecules captured by biotinylated probe aFGF10 – biochemical, small-molecule microarray, fluorescence 635/667, stem cell growth factor project, primary screen (AID 1071); details: higher = more signal;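 note: score merges 667 nm spot intensity and signal to noise from triplicate slides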
[5] = molecular target: Neurogenic locus notch homolog protein 2 (Homo sapiens) (UniProt Q04721); test: small molecules binding Notch2 protein – biochemical, small-molecule microarray, 635 nm fluorescence, stem cell growth factors, primary screen (AID 1073); details: higher = more signal
[6] = molecular target: Pro-neuregulin-1, membrane-bound isoform (Homo sapiens) (UniProt Q02297); test: small molecules binding neuregulin-1 protein – biochemical, small-molecule microarray, fluorescence 635/667, psychiatric disease protein project, primary screen (AID 1075); details: NRG1 binding, 635 nm fluorescence, higher = more signal;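 note: score combines 667 nm spot fluorescence with signal to noise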
[7] = test system: Neuregulin-1 EGF-like domain; test: small molecules binding NRG1 EGF domain – biochemical, small-molecule microarray, 635 nm fluorescence, primary screen (AID 1081); details: higher = more signal;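 note: binding of the protein to compounds printed on small-molecule microarray slides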
[8] = FRG1 expression reporter modulators in myotubes – cell-based, C2C12 myotubes, firefly/Renilla luciferase, luminescence, FRG1 inhibition for FSHD, primary screen (AID 1084); details: FRG1 promoter luciferase, higher = more signal, called active from +8 up or from −8 down
[9] = small molecules captured by biotinylated probe aFST – biochemical, small-molecule microarray, fluorescence 635/667, stem cell growth factor project, primary screen (AID 1086); details: higher = more signal;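 note: score merges 667 nm fluorescence with signal-to-noise of each printed compound spot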
[10] = binders of probe aHhip on microarray, primary screen, stem cell growth factor project, biochemical, small-molecule microarray, fluorescence 635/667 (AID 1087); details: higher = more signal;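 note: score merges spot fluorescence at 667nm with spot signal to noise ratio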
[11] = test system: PRMT1 (protein arginine N-methyltransferase 1); test: small molecules binding arginine methyltransferase PRMT1 – biochemical, small-molecule microarray, 635 nm fluorescence, primary screen (AID 1088); details: higher = more signal;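 note: binding of Prmt1 protein to compounds spotted on small-molecule microarray slides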
[12] = growth effects on S. cerevisiae YJM789 – YJM789 clinical isolate, OD600, 24 h, basal, primary screen (AID 1089); details: higher = more signal, called active from +8 up or from −8 down;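 note: growth of clinical yeast isolate S. cerevisiae YJM 789 seeded 1000 cells per well; test concentration not given here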
[13] = S. pombe growth modifiers, basal conditions – strain 972, OD600, 24 h, no modulator, primary screen (AID 1090);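 note: basal condition with compound alone and no growth modifier present; test concentration not given here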; details: S. pombe 972 growth, higher = more signal, called active from +8 up or from −8 down
[14] = budding yeast growth modifiers under rapamycin – strain BY4716, OD600, 96 h, primary screen (AID 1091); note: test concentration not given here; details: S. cerevisiae BY4716 + rapamycin, higher = more signal, called active from +8 up or from −8 down
[15] = molecular target: Torsin-1A-interacting protein 2 (Homo sapiens) (UniProt Q8NFQ8); test: small molecules binding lysate-expressed LULL1 – cell lysate, human LULL1 lysate, 635/667 nm fluorescence, primary screen (AID 1092); details: small-molecule microarray, hLULL1 lysate binding, 635 nm fluorescence; higher = more signal;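 note: probe is lysate of COS7 cells overexpressing human LULL1; score merges per-feature 667 nm fluorescence with signal-to-noise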
[16] = optical density change of DRC41 E. coli – strain DRC41, OD650, 24 h, E. coli filamentation project, primary screen (AID 1093);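 note: MC1000 strain lacking acrAB efflux and sulA so SOS filamentation is blocked; test concentration not given here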; details: E. coli DRC41 growth, higher = more signal, called active from +8 up or from −8 down
[17] = probe aLefty2 binding to arrayed compounds – biochemical, biotinylated probe, 635/667 nm fluorescence, primary screen (AID 1094); details: small-molecule microarray, higher = more signal;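 note: score merges spot fluorescence near 667 nm with spot signal-to-noise ratio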
[18] = test system: Noggin (protein binding on small-molecule microarray); test: small molecules binding Noggin protein – biochemical, 635/667 nm fluorescence, primary screen (AID 1095); details: 635 nm fluorescence, higher = more signal;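 note: score merges 667 nm feature fluorescence with signal to noise over triplicate slides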
[19] = molecular target: Neurogenic locus notch homolog protein 3 (Homo sapiens) (UniProt Q9UM47); test: small molecules binding NOTCH3 protein – biochemical, 635/667 nm fluorescence, primary screen (AID 1096); details: small-molecule microarray, 635 nm fluorescence, higher = more signal
[20] = probe aEGFR binding to arrayed compounds – biochemical, biotinylated probe, 635/667 nm fluorescence, primary screen (AID 1097); details: small-molecule microarray, higher = more signal;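 note: probe is a biotinylated anti-EGFR antibody binding compounds printed on slides; score combines fluorescence near 667 nm and signal to noise of each spot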

Chain of Neurogenic locus notch homolog protein 3 (Homo sapiens) (Q9UM47 whole entry, looked up): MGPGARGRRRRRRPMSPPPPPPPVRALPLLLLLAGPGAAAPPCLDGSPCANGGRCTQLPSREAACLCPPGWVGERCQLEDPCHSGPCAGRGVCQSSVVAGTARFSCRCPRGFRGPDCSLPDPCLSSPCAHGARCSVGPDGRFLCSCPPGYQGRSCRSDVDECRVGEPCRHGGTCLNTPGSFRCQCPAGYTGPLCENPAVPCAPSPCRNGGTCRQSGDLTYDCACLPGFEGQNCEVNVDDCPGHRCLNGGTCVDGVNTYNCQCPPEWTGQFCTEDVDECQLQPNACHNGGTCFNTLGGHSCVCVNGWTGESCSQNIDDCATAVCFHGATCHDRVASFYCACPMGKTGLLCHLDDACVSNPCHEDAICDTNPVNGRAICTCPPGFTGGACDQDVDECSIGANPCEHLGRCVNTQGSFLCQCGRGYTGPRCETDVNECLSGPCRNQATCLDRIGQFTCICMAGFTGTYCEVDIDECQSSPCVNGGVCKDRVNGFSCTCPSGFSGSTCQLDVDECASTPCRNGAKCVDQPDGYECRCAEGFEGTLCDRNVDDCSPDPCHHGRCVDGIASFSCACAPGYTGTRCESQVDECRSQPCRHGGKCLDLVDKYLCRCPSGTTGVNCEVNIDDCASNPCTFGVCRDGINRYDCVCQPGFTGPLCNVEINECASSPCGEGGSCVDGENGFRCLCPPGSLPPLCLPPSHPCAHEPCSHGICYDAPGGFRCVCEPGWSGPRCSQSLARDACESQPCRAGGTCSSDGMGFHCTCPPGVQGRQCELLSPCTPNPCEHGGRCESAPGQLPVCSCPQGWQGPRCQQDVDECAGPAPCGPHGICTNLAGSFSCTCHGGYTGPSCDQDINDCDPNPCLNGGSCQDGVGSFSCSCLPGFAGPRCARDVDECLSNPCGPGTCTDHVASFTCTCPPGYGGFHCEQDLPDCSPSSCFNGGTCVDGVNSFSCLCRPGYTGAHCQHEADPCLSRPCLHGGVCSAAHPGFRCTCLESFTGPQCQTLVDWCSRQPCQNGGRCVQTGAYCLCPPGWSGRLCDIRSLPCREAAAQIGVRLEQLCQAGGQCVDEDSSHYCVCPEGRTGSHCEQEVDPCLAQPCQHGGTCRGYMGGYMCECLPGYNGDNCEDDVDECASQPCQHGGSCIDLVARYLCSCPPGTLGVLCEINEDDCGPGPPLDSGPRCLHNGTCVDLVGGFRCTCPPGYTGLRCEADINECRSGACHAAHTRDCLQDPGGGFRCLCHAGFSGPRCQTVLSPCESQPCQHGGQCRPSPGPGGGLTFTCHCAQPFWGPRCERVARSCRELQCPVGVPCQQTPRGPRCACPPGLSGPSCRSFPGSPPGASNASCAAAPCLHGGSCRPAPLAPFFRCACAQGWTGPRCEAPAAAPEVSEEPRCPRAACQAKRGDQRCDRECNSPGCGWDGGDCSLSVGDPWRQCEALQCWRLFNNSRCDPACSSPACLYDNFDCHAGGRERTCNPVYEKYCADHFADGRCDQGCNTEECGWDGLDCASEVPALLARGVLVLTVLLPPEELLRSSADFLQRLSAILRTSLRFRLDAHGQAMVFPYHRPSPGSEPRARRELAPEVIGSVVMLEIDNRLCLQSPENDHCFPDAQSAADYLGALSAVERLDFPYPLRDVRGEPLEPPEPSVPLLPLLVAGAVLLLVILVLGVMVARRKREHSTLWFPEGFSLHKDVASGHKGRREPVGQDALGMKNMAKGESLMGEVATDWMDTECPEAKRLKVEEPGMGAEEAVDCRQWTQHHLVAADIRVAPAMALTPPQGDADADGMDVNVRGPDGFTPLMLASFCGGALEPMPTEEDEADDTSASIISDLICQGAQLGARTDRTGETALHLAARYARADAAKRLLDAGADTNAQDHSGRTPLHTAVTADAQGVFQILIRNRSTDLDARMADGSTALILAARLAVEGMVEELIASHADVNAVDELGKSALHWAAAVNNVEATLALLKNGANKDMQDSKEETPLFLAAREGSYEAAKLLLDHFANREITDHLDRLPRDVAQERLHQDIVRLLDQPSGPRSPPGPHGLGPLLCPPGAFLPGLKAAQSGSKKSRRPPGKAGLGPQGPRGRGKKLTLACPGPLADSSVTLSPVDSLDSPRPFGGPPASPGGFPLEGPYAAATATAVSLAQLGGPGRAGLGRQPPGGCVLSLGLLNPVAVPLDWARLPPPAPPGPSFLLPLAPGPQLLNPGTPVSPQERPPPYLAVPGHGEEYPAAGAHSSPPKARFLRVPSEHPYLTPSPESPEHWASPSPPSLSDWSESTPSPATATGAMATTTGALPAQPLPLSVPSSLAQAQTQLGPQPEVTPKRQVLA
Chain of Torsin-1A-interacting protein 2 (Homo sapiens) (Q8NFQ8 whole entry, looked up): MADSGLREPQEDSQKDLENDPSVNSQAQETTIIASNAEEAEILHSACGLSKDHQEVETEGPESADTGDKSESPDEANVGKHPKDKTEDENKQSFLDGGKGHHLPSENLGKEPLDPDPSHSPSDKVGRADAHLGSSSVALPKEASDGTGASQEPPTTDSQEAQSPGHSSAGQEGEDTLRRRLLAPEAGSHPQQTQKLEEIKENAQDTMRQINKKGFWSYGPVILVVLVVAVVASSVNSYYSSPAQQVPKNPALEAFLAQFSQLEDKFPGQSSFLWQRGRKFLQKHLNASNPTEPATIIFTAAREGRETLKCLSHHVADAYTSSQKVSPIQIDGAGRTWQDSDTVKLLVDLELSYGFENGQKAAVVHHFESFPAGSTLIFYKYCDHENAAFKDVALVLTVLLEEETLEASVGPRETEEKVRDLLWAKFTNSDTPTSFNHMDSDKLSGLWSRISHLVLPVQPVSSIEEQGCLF
Chain of Pro-neuregulin-1, membrane-bound isoform (Homo sapiens) (Q02297 whole entry, looked up, the tested form may be a part, canonical isoform): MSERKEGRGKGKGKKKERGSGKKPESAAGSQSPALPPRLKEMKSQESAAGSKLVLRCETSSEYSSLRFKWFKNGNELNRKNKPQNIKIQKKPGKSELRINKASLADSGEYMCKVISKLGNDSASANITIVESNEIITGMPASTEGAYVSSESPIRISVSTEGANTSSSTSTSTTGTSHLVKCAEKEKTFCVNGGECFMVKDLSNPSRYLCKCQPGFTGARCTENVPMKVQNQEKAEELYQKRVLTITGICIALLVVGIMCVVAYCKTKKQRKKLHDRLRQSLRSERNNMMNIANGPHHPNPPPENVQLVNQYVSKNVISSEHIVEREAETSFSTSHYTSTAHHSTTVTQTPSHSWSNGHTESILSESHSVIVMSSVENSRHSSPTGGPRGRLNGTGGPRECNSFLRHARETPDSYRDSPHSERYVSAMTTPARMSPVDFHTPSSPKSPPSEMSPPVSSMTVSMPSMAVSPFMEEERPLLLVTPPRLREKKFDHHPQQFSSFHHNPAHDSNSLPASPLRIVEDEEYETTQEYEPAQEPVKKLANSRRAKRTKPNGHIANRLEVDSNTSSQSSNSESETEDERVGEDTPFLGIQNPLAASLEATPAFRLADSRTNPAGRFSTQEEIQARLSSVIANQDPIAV

SMILES	composite z-score [1]	composite z-score [2]	composite z-score [3]	composite z-score [4]	composite z-score [5]	composite z-score [6]	composite z-score [7]	z-score [8]	composite z-score [9]	composite z-score [10]	composite z-score [11]	z-score [12]	z-score [13]	z-score [14]	composite z-score [15]	z-score [16]	composite z-score [17]	composite z-score [18]	composite z-score [19]	composite z-score [20]
CC(C)CNC(=O)[C@@H]1c2ccccc2C(=O)N(Cc2cc(F)cc(C(F)(F)F)c2)[C@H]1c1ccc(CO)cc1	0.366	-0.23	0.0079	0.207	0.561	0.38	1.23	-1.78 (inactive)	0.0604	-0.0237	1.4	-0.212 (inactive)	-0.758 (inactive)	-0.483 (inactive)	1.73	2.93 (inactive)	0.188	0.179	0.379	-0.0214
CC(C)C(=C=CC[C@H](O)c1ccc(OCCO)cc1)C[C@H](O)c1cc(Cl)cc(Cl)c1O	-0.321	1.35	-0.0076	0.85	0.869	1.31	1.24	-1.66 (inactive)	0.32	0.0722	1.4	0.297 (inactive)	-3.66 (inactive)	-0.558 (inactive)	1.78	0.192 (inactive)	0.0511	1.41	1.04	-0.008
CC(C)(C)OC(=O)CC[C@@]1(C(=O)O)N=C(c2ccc(OCCCO)cc2)O[C@@H]1c1ccccc1CN=[N+]=[N-]	0.761	0.348	0.0732	0.246	0.717	1.03	1.19	5.39 (inactive)	0.971	0.259	1.29	0.947 (inactive)	0.642 (inactive)	0.0515 (inactive)	2.84	0.882 (inactive)	0.36	-0.195	0.44	0.272
C=CCNC(=O)[C@H]1[C@@H]2C(=O)O[C@@H](c3ccccc3)[C@@H](c3ccccc3)N2[C@@H](c2ccccc2OCCO)[C@]12C(=O)N(C(=O)OCCOC)c1ccc(C#CC3=CCCCC3)cc12	1.13	0.698	0.032	0.44	1.5	0.791	1.33	-1.89 (inactive)	0.877	-0.0022	1.55	1.85 (inactive)	-1.02 (inactive)	4.29 (inactive)	2.38	1.23 (inactive)	0.304	0.843	1.05	0.34
COCCOC(=O)N1C(=O)[C@@]2(c3cc(C#CC4=CCCCC4)ccc31)[C@H](C(=O)N1CCN(c3ncccn3)CC1)[C@H]1C(=O)O[C@H](c3ccccc3)[C@H](c3ccccc3)N1[C@@H]2c1ccc(O)cc1	-0.0505	0.181	0.0467	0.669	1.33	0.79	1.24	0.378 (inactive)	0.442	0.208	1.53	0.783 (inactive)	0.883 (inactive)	2.1 (inactive)	1.53	-0.56 (inactive)	0.0848	0.568	1.09	0.0891
Cc1ccc(S[C@]2(C(=O)NC(C)C)CC(=O)N(Cc3ccccc3C(F)(F)F)[C@@H]2c2ccc(CO)cc2I)cc1	1.01	-0.685	-0.0924	-0.545	-1.67	1.91	1.17	-0.62 (inactive)	-0.415	-0.274	1.13	-2.32 (inactive)	-4.49 (inactive)	1.18 (inactive)	0.515	-1.73 (inactive)	0.0844	-0.76	-0.669	-0.283
CCN(CC)c1ccc(N2CC=CC34O[C@@H]5/C=C\CCC(C)OC(=O)C5[C@H]3C(=O)N(CCO)[C@@H]4C2=O)cc1 (stereo not given in full)	0.478	-0.476	-0.103	-0.57	-0.331	1.57	1.15	1.16 (inactive)	-1.17	-0.134	1.2	-1.27 (inactive)	-2.02 (inactive)	-0.806 (inactive)	3.17	0.565 (inactive)	-0.134	-0.563	0.0541	-0.203
C=C(CCCC)/C(=C/C[C@@H](OC(=O)c1ccncc1)c1cccc(OCCO)c1)c1cnc2ccccc2c1	0.186	0.935	0.049	1.03	1.3	0.972	1.13	2.51 (inactive)	0.0095	0.443	1.57	-2.12 (inactive)	-1.98 (inactive)	1.53 (inactive)	1.52	0.657 (inactive)	0.0113	1.55	1.06	0.0617
CO[C@H]1O[C@H](CO)[C@@H](OC(=O)Nc2ccccc2-c2ccccc2)[C@H](OC(=O)Nc2ccc3c(c2)OCO3)[C@@H]1OC(=O)Nc1ccc2c(c1)OCO2	0.0632	0.291	0.0826	0.733	1.44	1.62	1.4	5.64 (inactive)	1.2	0.141	1.53	2.06 (inactive)	0.798 (inactive)	6.35 (inactive)	3.16	0.0976 (inactive)	-0.0269	0.91	1.07	-0.0177
COc1ccc(NC(=O)O[C@H]2[C@H](OC(=O)Nc3ccc4c(c3)OCO4)[C@@H](OC(=O)Nc3ccc4c(c3)OCO4)[C@@H](OC)O[C@@H]2CO)cc1	0.157	-0.0536	0.0397	0.639	0.922	1.57	1.2	6.75 (inactive)	0.4	-0.0296	1.56	1.5 (inactive)	1.61 (inactive)	-0.31 (inactive)	3.66	1.93 (inactive)	-0.0396	0.89	1.08	-0.0953
